Dicer inh – inhibitors of human Dicer processing of pre-microRNA | cat-ELCCA pre-miR-21 Dicer processing, chemiluminescence; stronger effect = higher value | z-score at 25 µM | 6% of 47,000 active | AID 1347074; in the data active = z-score above about 3, passing the limit was not always enough;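 note: plate controls were vehicle for no effect and no enzyme for full effect; higher signal means more uncleaved substrate so more Dicer inhibition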
Target sequence (Q9UPY3 whole entry, looked up): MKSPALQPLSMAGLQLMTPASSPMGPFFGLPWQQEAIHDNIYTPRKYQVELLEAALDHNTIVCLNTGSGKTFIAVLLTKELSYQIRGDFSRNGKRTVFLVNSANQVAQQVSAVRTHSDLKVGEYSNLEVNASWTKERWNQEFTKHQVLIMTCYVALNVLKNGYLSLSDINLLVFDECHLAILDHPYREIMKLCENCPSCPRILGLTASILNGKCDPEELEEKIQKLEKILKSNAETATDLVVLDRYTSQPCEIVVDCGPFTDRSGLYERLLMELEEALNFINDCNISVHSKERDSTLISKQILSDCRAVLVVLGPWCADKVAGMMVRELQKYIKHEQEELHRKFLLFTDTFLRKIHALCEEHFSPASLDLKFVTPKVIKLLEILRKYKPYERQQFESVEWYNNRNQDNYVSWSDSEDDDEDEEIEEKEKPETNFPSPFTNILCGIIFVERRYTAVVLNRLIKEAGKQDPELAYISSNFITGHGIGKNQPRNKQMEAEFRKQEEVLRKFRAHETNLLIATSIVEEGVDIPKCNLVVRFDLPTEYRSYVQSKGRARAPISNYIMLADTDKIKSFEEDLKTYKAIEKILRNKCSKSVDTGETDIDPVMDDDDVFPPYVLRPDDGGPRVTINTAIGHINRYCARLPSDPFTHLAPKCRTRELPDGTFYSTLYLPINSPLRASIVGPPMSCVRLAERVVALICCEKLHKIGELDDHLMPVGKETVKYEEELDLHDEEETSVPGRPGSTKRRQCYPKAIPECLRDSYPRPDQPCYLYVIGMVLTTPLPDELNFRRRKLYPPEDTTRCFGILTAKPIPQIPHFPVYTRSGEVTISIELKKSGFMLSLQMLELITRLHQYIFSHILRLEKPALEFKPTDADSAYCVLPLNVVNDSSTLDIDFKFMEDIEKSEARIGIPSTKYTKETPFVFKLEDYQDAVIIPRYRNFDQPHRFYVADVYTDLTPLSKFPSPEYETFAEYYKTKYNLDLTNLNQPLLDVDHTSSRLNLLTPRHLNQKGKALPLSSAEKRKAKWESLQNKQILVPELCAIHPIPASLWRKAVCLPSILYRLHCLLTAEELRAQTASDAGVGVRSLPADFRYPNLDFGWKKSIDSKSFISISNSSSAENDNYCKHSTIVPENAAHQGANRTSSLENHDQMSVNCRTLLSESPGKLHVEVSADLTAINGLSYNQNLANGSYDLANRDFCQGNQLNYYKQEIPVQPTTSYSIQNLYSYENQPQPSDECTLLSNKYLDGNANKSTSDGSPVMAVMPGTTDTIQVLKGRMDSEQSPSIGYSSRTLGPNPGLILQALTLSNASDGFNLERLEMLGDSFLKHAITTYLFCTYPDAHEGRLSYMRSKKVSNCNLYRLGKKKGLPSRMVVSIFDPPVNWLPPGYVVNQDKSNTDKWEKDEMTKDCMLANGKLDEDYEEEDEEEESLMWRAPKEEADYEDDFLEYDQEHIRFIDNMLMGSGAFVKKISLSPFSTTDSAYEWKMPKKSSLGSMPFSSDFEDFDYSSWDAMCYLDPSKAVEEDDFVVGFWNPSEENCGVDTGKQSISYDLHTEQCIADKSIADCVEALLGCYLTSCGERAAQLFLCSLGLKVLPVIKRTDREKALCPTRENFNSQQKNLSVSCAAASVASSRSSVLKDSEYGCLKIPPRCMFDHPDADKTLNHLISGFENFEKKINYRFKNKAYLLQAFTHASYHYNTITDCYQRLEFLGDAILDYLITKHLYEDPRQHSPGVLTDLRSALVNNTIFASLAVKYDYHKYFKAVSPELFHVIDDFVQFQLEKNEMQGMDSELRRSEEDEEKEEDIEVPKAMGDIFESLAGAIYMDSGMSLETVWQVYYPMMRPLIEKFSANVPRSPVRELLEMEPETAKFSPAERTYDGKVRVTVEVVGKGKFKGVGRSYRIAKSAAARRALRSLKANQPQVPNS
Starred values were filed as active, the others as inactive. The sample as a whole holds a higher share of hits than the screen did.

SMILES	Dicer inh
C#CC(O)(c1ccccc1)c1ccccc1	0.09
NCCNc1cccc2c(S(=O)(=O)O)cccc12	-1.6
O=C(COc1ccccc1Br)Nc1nccs1	2.1
Cn1c(-c2ccccc2)cn2cc(-c3ccccc3)nc12	8.7
O=C(c1cc(-c2ccccc2)nc2ccccc12)N1CCOCC1	1.5
O=C(c1ccc(F)cc1)c1coc2ccc(O)cc12	-2.7
CCOC(=O)C(C(=O)OCC)c1ccc(OCc2ccccc2)cc1	1.6
O=C(O)C1CC(=O)N(Cc2ccc(F)cc2)C1 (centres undefined)	0.24
CN(C)c1scc(-c2ccccc2)c1C#N	15*
CNS(=O)(=O)c1cc(-c2nnc3c4ccccc4c(C)nn23)ccc1OC	1.6
COc1ccc(NC(=O)c2ccc([N+](=O)[O-])o2)cc1	1.9
COc1ccc(C(=O)CSc2nc(O)cc(=O)[nH]2)cc1	-2.6
Cc1ccc(C)c(OCCCCc2c(C)n[nH]c2C)c1	-2.2
CN(C)c1ccc(C2C3C(=O)N(Cc4ccccc4)C(=O)C3ON2c2ccccc2)cc1 (centres undefined)	3.3*
Cc1ccccc1OCc1nn2c(Cc3ccccc3)nnc2s1	1.1
C=C1SC(=Nc2ccccc2Cl)N(C(=O)c2cc(OC)c(OC)c(OC)c2)C1(C)C	-1.5
O=C(CCCO)Nc1ccc2c(c1)OCCO2	0.7
COc1ccc(C2CC(c3cc(Cl)ccc3O)=NN2)cc1OC (centres undefined)	4.4*
CCOc1ccc(N(C)S(=O)(=O)c2ccc(Cl)cc2)cc1	3.1*
C/S(=N\S(=O)(=O)c1cccc2nsnc12)c1ncc(C(F)(F)F)cc1Cl (centres undefined)	-0.78
CN(C)/C=C1/SC(=O)N(c2ccc(OC(F)(F)F)cc2)C1=O	-1.6
COc1ccc(Nc2nc(-c3sc(C)nc3C)cs2)cc1	0.54
N#CCc1c([N+](=O)[O-])ccc2c1ccn2Cc1ccccc1	0
COC(=O)c1ccc(N2CCc3cc4ccc(C)cc4nc32)cc1	3*
O=C1CC(Nc2ccccc2)C=C1Nc1ccccc1 (centres undefined)	-0.09
SMILES	Dicer inh
COc1ccc(C2CC(=O)C3=C(C2)NC(C)=C(C(=O)OC2CCCC2)C3c2ccccc2)cc1 (centres undefined)	0.73
CN(C)/C=C(/C(=O)c1ccc(C(F)(F)F)cc1)c1nnnn1-c1ccccc1	-0.73
COC(=O)C1=C(C)NC2=C(C(=O)CC(c3ccccc3)C2)C1c1cccnc1 (centres undefined)	0.96
Cc1cc(S(=O)(=O)c2ccc(Cl)cc2)sc1C(=O)NCC(O)c1ccccc1 (centres undefined)	0.37
O=C(CSc1n[nH]c(-c2ccncc2)n1)c1c[nH]c2ccccc12	1.1
Oc1ccccc1-c1nc(/C=C/c2ccc(Cl)cc2)no1	6.7*
Cn1c(N2CCOCC2)nc2c1c(=O)n(Cc1cccc(Br)c1)c(=O)n2C	0.93
Cn1nc(NC(=O)CC(C)(C)CC(=O)O)c2c(F)cccc21	-0.1
Cc1ccc(Cn2c(-c3nonc3N)nc3ccccc32)cc1	-0.74
Cc1cccc2c(=O)c(C(=O)O)c[nH]c12	0.73
Cc1ccc2ccc(C(Nc3ccccn3)c3ccc(Cl)cc3)c(O)c2n1 (centres undefined)	4.8*
O=C1CC(c2ccccc2)CC(O)=C1C=Nc1ccc(Cl)cc1 (centres undefined)	3*
O=S(=O)(CCSc1ncccn1)c1ccc(F)cc1	3*
CSc1nn(-c2ccccc2)cc1/C(N)=N/O	6*
Cn1c(CSc2ccnc3cc(Cl)ccc23)nnc1SCC(=O)N1CCOCC1	1.4
Fc1cccc(-c2nn3c(Cc4ccccc4)nnc3s2)c1	2.4
COC(=O)c1sc(SC)c(S(=O)(=O)C(C)C)c1N/N=C(\C#N)S(=O)(=O)C(C)C	-1.1
CN(C)/C=C/C(=O)c1cc(Cl)ccc1Cl	-0.56
CC(C)c1ccc(S(=O)(=O)N(C(=O)c2cccnc2)c2ccc3oc(=O)sc3c2)cc1	2.7
Cc1c(-c2ccccc2)c(CN2CCN(C)CC2)n2ccccc12	-1.4
Cn1c(NCc2ccco2)nc2c1c(=O)n(Cc1ccccc1)c(=O)n2C	0.09
CC1CCc2c(sc3ncn(CC(=O)O)c(=O)c23)C1 (centres undefined)	2.9
Cc1c2c(=O)n(-c3ccccc3)[nH]c2cc(=O)n1CCc1c[nH]c2ccccc12	3*
Cc1cccc(NC(c2ccc(O)cc2)c2ccc3ccc(C)nc3c2O)n1 (centres undefined)	2.5
CCCc1nnc(NC(CC)OC(=O)c2cc(C)nc3ccccc23)s1 (centres undefined)	3.1*
SMILES	Dicer inh
CN(C)C(=O)Cc1c(Cl)sc2ccccc12	2.4
Cc1nonc1NC(=O)N1CCOCC1	5.9*
O=C(CN1CCN(c2nc3cc(Cl)ccc3s2)CC1)c1ccc(OC(F)(F)F)cc1	0.69
N#C/C(=C\c1ccc(O)cc1)C(N)=S	-0.52
CCOc1cccc(C2c3c(oc4ccccc4c3=O)C(=O)N2c2nncs2)c1 (centres undefined)	-0.21
Nc1cccc(C2=Nc3cccc4cccc(c34)N2)c1	3.2*
COc1cccc(N2CCn3c2nc2c3c(=O)n(CC(=O)O)c(=O)n2C)c1	1.5
Cn1nccc1NS(=O)(=O)c1ccc(F)cc1Cl	-1.1
COc1ccccc1-c1cc(C(=O)O)c2ccccc2n1	-0.51
Cc1ccc(C(=O)CC2(O)C(=O)N(Cc3ccccc3C)c3ccc(Cl)cc32)o1 (centres undefined)	1.3
CC(C)(C)OC(=O)C(C)(C)S(=O)(=O)c1ccccn1	-1.2
CC(C)CC(NC(=O)OC(C)(C)C)C(=O)NCc1ccccc1 (centres undefined)	0.85
CCCn1c(C)cc(C)c(C#N)c1=O	0.64
C=C(C)Cn1c(NCCCN2CCOCC2)nc2c1c(=O)[nH]c(=O)n2C	-0.11
CSc1ccc([N+](=O)[O-])cc1C(C)=O	-0.35
O=c1c2ccccc2cnn1-c1ccc2ccccc2c1	-1.2
Cc1c(NC(=O)c2c(F)cccc2F)cc2c(c1[N+](=O)[O-])C(C)(C)CC2(C)C	-0.6
Cc1n[nH]c(C)c1CCCCCOc1ccccc1Br	0.11
Nc1nc2ccc(Oc3ccc4nc(N)sc4c3)cc2s1	3.7*
CN(C)Cc1c(O)ccc2c(=O)c(-c3ccc(Cl)cc3)c(C(F)(F)F)oc12	-0.77
Cc1ccc(C(=O)OCc2cn(Cc3ccccc3)c3ccc([N+](=O)[O-])cc23)cc1	-0.25
Fc1ccc(CN2CCCN(c3ncnc4scc(-c5ccccc5)c34)CC2)cc1	-1.4
NC(=O)c1sc2nc3c(cc2c1N)CCCCC3	0.84
CCOC(=O)c1nn(-c2ccc(Cl)cc2)c(=N)c(C#N)c1C	-2.9
O=C(O)Cn1c(SCc2ccccc2)nc2ccccc21	1.2
SMILES	Dicer inh
Cc1ccc(C)c(S(=O)(=O)Nc2cc(Cl)c3oc(=O)sc3c2)c1	12*
Cc1nc2c(cnn2-c2ccccc2)c(=O)n1NC(=O)Nc1ccc(Cl)c(Cl)c1	4.7*
COc1cccc(Cn2c(-c3cncs3)nc3ccccc32)c1	-1.4
CC1CCC2C(=O)N(c3ccc(Oc4ccccc4)cc3)C(=O)C2C1 (centres undefined)	1.6
COC(=O)Cc1nc(Nc2ccccc2)sc1C	-0.11
NC(=S)N/N=C/c1ccc(-c2ccc(C(F)(F)F)cc2[N+](=O)[O-])o1	-1.8
Cc1cccc(Nc2nc3nonc3nc2Nc2ccc(F)cc2)c1C	2.4
CC(C)(C)c1ccc(-c2ncc(-c3cccc([N+](=O)[O-])c3)s2)cc1	0.03
COc1ccc(/C(O)=C2/C(=O)C(=O)N(CCc3ccccc3)C2c2ccccc2)cc1 (centres undefined)	0.83
CN1CCN(c2nc3c(c(=O)n(C)c(=O)n3C)n2Cc2ccccc2Cl)CC1	4.2*
COc1ccc(Oc2ccc([N+](=O)[O-])cc2C(=O)NNC(=O)c2ccc(Cl)cc2Cl)cc1	4.8*

High-throughput results from PubChem.
